The source of these data is PubChem BioAssay (Tox21).

Results filed as inconclusive are left out. Entries that show only a call come without a potency. A structure can be active in one record and inactive in another. Activity calls are given as the source filed them. Calls come from the whole dose curve; as a rule, active = well fitted inhibition curve with a large enough effect in the repeat runs; inconclusive = weak or mixed curves; inactive = no such curve, though single readings can be large or run the other way.
Note: nearly all actives have a fitted effect of over 50% in size.

Estrogen receptor (Homo sapiens), sequence (P03372 whole entry, looked up): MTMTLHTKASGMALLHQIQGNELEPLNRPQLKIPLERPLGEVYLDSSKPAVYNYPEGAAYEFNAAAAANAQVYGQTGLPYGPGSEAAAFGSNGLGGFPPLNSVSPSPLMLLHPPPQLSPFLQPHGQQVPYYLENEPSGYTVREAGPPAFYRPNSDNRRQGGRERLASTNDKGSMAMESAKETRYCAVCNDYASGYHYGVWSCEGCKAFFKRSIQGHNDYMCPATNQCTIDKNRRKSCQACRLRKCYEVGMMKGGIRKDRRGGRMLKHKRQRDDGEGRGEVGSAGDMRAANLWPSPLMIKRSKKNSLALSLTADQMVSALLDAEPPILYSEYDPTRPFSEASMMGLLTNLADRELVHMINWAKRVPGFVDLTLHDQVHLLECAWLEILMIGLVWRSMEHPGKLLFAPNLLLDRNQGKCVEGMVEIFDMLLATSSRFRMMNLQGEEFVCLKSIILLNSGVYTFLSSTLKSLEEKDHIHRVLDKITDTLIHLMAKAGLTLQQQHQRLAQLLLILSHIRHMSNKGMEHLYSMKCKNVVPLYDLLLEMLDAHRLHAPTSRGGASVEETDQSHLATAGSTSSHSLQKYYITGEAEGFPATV
Androgen receptor (Homo sapiens), sequence (P10275 whole entry, looked up): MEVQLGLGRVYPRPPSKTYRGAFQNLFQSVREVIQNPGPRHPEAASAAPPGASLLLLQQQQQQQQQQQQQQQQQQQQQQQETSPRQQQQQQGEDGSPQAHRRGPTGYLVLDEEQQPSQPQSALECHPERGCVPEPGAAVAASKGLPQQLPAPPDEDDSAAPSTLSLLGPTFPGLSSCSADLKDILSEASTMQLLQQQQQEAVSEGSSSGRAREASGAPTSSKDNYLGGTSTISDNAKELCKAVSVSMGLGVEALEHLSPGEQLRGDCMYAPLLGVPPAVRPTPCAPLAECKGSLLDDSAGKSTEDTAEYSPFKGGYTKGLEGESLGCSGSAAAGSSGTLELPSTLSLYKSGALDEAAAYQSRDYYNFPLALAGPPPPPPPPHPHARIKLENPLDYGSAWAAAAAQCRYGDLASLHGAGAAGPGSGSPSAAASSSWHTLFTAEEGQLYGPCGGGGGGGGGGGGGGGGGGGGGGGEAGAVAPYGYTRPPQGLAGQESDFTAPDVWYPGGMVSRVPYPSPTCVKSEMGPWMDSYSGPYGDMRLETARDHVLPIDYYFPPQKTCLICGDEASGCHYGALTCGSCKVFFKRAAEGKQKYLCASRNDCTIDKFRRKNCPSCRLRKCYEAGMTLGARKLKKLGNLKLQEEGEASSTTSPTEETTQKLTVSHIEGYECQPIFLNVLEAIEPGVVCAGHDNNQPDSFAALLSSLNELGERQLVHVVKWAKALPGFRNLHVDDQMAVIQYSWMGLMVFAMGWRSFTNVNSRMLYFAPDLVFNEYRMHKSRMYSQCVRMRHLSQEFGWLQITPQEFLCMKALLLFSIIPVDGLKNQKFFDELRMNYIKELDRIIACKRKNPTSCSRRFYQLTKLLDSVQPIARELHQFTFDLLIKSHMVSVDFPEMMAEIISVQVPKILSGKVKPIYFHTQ

One test deals with Androgen receptor (Homo sapiens) (UniProt P10275). Put plainly: qHTS assay to identify small molecule antagonists of the androgen receptor (AR) signaling pathway using the MDA cell line in the presence of 0.5 nM R1881 (AID 1259243). Particulars: MDA-kb2 MMTV-luciferase, R1881 0.5 nM, 16 h; series mostly up to 92.4 µM. In outline:
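With R1881 held at 0.5 nM (final), compound effects on MMTV-luciferase expression in MDA-kb2 cells were scored by luminescence after a 16 hr, 37C incubation.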
(In general: In qHTS, concentration-response curves come from the screen itself.)
For `C[Si](O[Si](C)(C)C)O[Si](C)(C)C`, the Potency entry was “inactive”.
For `O=C(O)c1ccccc1C(c1ccc(O)cc1)c1ccc(O)cc1`, the Potency entry was “inactive”.
Still for that read-out and setting: with `CC1CCC(C(C)C)C(O)C1` (stereo not given) the entry was “inactive”; with `OCCOCCOCCO`, “inactive”; with `Cc1ccc(N(C)C)cc1`, “inactive”.
Still for that read-out and setting: then `O=C(O)c1ccc2c(c1)C(=O)OC2=O`, with “inactive”.

The target of the next test is Estrogen receptor (Homo sapiens) (UniProt P03372). Put plainly: qHTS assay to identify small molecule antagonists of the estrogen receptor alpha (ER-alpha) signaling pathway using the BG1 cell line in the presence of 0.1 nM 17-beta-estradiol (AID 1259244). Note: potency is the fitted concentration of half-maximal effect. Particulars: VM7Luc4E2 (BG1) ERE-luciferase, antagonist mode, 0.1 nM E2, 22 h; series mostly up to 92.4 µM. The method, boiled down:
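Compounds were tested against 0.1 nM (final) 17beta-estradiol in VM7Luc4E2 cells, which express full-length ER-alpha and an ERE-luciferase reporter; luminescence was recorded following 22 h exposure.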
Consider `CCCCN(CCCC)CCCC`, for which the Potency result was “inactive”.
Regarding `CCOC(=O)NNc1nncc2ccccc12`, the Potency entry is “inactive”.
Still for that read-out and setting: then `O=C(O)c1ccccc1C(c1ccc(O)cc1)c1ccc(O)cc1`, with “inactive”; and `C#C[C@]1(O)CC[C@H]2[C@@H]3CCC4=CC(=O)CC[C@@H]4[C@H]3CC[C@@]21C`, with “inactive”; and `OCCOCCOCCO`, with “inactive”.
Still for that read-out and setting: then `CC(=O)CC(=O)Nc1ccccc1C`, with “inactive”; and `C=C(C)C(=O)O[C@H]1C[C@@H]2CC[C@@]1(C)C2(C)C`, with 2.71 µM (active) and inactive; and `CC(=O)Nc1ccccc1`, with “inactive”.
As for `CCCCC(CC)COC(=O)CCCCC(=O)OCC(CC)CCCC` (stereo not given), the Potency result was “inactive”.
Take `Cc1ccc(N(C)C)cc1`: the Potency entry is “inactive”.
With `COc1ccc(NC(C)=O)cc1N`, the Potency result is “inactive”.
Still for that read-out and setting: with `C/C=C1/CC2C=CC1C2` (stereo not given) the entry was “inactive”; with `C#CCN(C)Cc1ccccc1`, “inactive”.
Still for that read-out and setting: then `OCc1cccnc1`, with “inactive”; and `CC1=CCC2CC1C2(C)C` (stereo not given), with “inactive”; and `O=C(O)c1ccc2c(c1)C(=O)OC2=O`, with “inactive”.
On the same count and under the same terms, with `CCCCCOC(C)=O` the entry was “inactive”.
`O=C=NCCCCCCN=C=O`: the Potency result was “inactive”.
Consider `CCc1ccc(CCOc2ccc(CC3SC(=O)NC3=O)cc2)nc1` (stereo not given), for which the Potency was 54.5 µM (active) and inactive.
